Sampled rows, rich in hits. Any-hit rate of the full collection: about 4%.
D1 potentiator: Potentiators of Human D1 Dopamine Receptor: qHTS; AID 504651, 2011; HEK293 TREx D1 cells, calcium flux, dopamine EC20 potentiation; 360,000 compounds, 0.036% hits; D(1A) dopamine receptor (Homo sapiens), P21728; potentiation, % at 10 µM; in the data active = potentiation above about 30%; also: 0% is about no effect
Target sequence (P21728 whole entry, looked up): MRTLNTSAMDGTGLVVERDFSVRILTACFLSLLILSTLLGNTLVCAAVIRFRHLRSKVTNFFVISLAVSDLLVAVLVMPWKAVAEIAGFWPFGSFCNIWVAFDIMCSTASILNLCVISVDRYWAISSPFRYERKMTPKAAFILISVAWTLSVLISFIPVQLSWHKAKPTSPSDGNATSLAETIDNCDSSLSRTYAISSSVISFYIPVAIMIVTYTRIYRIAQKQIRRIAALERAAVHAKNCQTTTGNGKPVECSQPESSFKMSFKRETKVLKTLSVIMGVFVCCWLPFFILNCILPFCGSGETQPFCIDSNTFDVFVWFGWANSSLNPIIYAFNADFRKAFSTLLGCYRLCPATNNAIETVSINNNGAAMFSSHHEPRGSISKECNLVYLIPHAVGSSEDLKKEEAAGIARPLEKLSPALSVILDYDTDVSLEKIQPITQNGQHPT
TRHR agonist: qHTS for Small Molecule Agonists and Allosteric Enhancers of Human TRH Receptor: Primary Screen for Agonists; Thyrotropin-releasing hormone receptor (Homo sapiens), P34981; activation, % at 2 µM; TRHR cells, calcium flux fluo-8, FDSS agonist mode; 360,000 compounds, 0.18% hits; also: 0% is about no effect
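TRHR-expressing cells loaded with fluo-8 calcium dye; 23 nL library compound pin-transferred, kinetic FDSS fluorescence (Ex 480/Em 530) recorded about 180 s for agonist-induced calcium release, before a 10 nM TRH EC20 addition for potentiator mode.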
Glioma ERSR ind: qHTS for Inducers of the Endoplasmic Reticulum Stress Response (ERSR) in Human Glioma: qHTS; U87-MG GRP78 promoter luciferase reporter, 16 h; Potency, µM, for inactives: top-dose activation, actives largely listed as activators; 420,000 compounds, 0.02% hits; AID 602332, 2012; active = well fitted activation curve with a large enough effect; inconclusive = small, poorly fitted or top-dose-only effect; inactive = no such curve, though single readings can be large or run the other way; also: potency is read from the fitted curve at half-maximal effect; series mostly up to about 76 µM; % of control where 0% means no effect; nearly all actives have a fitted effect of over 35% in size
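Stably transfected U87-MG glioma cells carrying a GRP78-based luciferase sensor; 16 h compound incubation. Luminescence end-point read 10 min after Bright-Glo addition at room temperature.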
D1 antag: Antagonist of Human D 1 Dopamine Receptor: qHTS; D(1A) dopamine receptor (Homo sapiens), P21728; HEK293 TREx D1 cells, calcium flux, dopamine EC80; stronger effect = lower value; activity change, negative = inhibition, % at 10 µM; 360,000 compounds, 3.2% hits; in the data active = activity change below about -30%; also: % is scaled to controls: 0 for no effect and ±100 for the full control effect
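Tetracycline-induced HEK293 T-REx cells with force-coupled D1 receptor were loaded with a no-wash calcium dye. Compound was added after a 10 s baseline and read kinetically for 180 s; EC80 dopamine was then added and calcium flux followed another 180 s.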
D1 agonist: Allosteric Agonists of the Human D1 Dopamine Receptor: qHTS; D(1A) dopamine receptor (Homo sapiens), P21728; activation, % at 2 µM; 360,000 compounds, 1% hits; AID 504660, 2011; HEK293 T-REx D1 cells, calcium flux, agonist mode; also: 0% is about no effect
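Agonism was scored from calcium flux recorded over 180 s (1 read/s) after pintool compound addition, following a 10-cycle baseline. Cells were inducible force-coupled HEK293 TREx D1, plated overnight at 30 C and loaded with no-wash calcium dye.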
TRHR enhancer: qHTS for Small Molecule Agonists and Allosteric Enhancers of Human TRH Receptor: Primary Screen for Enhancers | enhancement, % at 2 µM | 360,000 compounds, 0.66% hits | TRHR cells, fluo-8 calcium fluorescence, EC20 TRH enhancement | Thyrotropin-releasing hormone receptor (Homo sapiens), P34981; in the data active = enhancement above about 30%; also: 0% is about no effect
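TRHR-expressing cells loaded with fluo-8 calcium dye were read kinetically (ex 480/em 530) during compound addition, then stimulated with an EC20 of TRH (10 nM final). Enhancement of the Gq-mediated intracellular calcium response was scored.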
* hit, by the source's call; ? = inconclusive; . = no result given. Rule as the data show it, unless noted: active = activation above about 30%; inactive = the rest.

SMILES	D1 potentiator	TRHR agonist	Glioma ERSR ind	D1 antag	D1 agonist	TRHR enhancer
CCCc1nnc(NC(=O)Cn2c(=O)oc3cc(Br)ccc32)s1	-0.9	5.5	-2.5%	-9.5	61.8*	0.7
O=C(CSc1nnc(-c2ccc(O)cc2)o1)c1ccc(Br)cc1	-1.6	1.7	-2.0%	30.1	38.5*	3.5
Cc1nc(-c2cccc(F)c2)sc1CCNC(=O)c1ccc(F)c(F)c1	-1.2	-0.6	-2.5%	-16.2	5.2	30.0*
O=C(CCC1CCCCC1)NCCS(=O)(=O)N1CCN(c2ccccc2F)CC1	-0.8	-1.3	-3.4%	-8.9	0.2	-7.1
CC(C)CCOc1ccc(C(=O)NCC2OCCc3ccccc32)cc1 (configuration not stated)	-2.9	-0.5	.	-1.5	12.3	-6.1
CN(CC(=O)N1CCc2ccccc21)S(=O)(=O)c1cccs1	-2.3	0.2	1.1%	-12.3	1.0	5.8
O=C(Cn1cc(SCc2ccc(F)cc2)c2ccccc21)N1CCCC1	-5.2	0.5	3.6%	-30.1*	5.6	-4.8
O=C1c2ccccc2-c2onc3ccc(Oc4ccccc4)c1c23	21.1	2.0	-10.8%	96.9	10.5	32.0*
Clc1ccccc1C1Nc2cccc3cccc(c23)N1	-2.5	0.4	0.3%	28.7	-2.0	-2.0
CCOc1ccc(NC(=O)c2c[nH]n3c(=O)cc(C4CCN(C(=O)OC(C)(C)C)CC4)nc23)cc1	-3.4	0.3	2.7%	-31.5*	2.2	-7.5
CCc1ccc(C2c3c(oc4ccc(F)cc4c3=O)C(=O)N2c2nc(C)c(C(=O)OC)s2)cc1 (configuration not stated)	-9.9	0.9	-2.3%	-69.3*	0.0	4.2
CCc1nc(SCC(=O)Nc2ccc3c(c2)OCCO3)c2oc3ccccc3c2n1	5.3	-0.1	-2.4%	-33.7*	2.4	2.5
COc1ccccc1C1CC(=O)Nc2cc(C)c(C)cc21 (configuration not stated)	5.7	0.8	-4.6%	0.8	4.9	0.4
COc1ccc(CNc2nc3ccccc3n2Cc2ccc(Cl)cc2)cc1OC	-2.4	-0.4	-6.4%	-3.1	8.6	-9.4
Cc1cc(=O)[nH]c2c(C)c(N)ccc12	3.0	0.0	-4.5%	7.1	3.4	3.0
Clc1ccc(C2=NN(c3ccccc3)C(c3ccco3)C2)cc1 (configuration not stated)	5.2	-4.1	-1.4%	16.2	5.3	8.4
Cc1ccccc1-c1noc(-c2ccc(Cl)cc2)n1	4.0	1.5	-0.2%	14.0	4.0	2.2
CCCCNc1nc2c(S(=O)(=O)c3ccc(Cl)cc3)nnn2c2ccsc12	-8.1	0.7	-2.9%	-51.3*	-0.4	-14.1
COC1CCCN(Cc2cn(C)nc2-c2ccc(Oc3ccccc3)cc2)C1 (configuration not stated)	-1.8	0.1	1.8%	-2.1	2.5	-3.7
Cn1nnnc1SCC(=O)Nc1cccc([N+](=O)[O-])c1	-2.0	0.3	-2.2%	7.7	0.3	-2.3
O=C(Nc1ccc(F)cc1)c1ccc(Cn2nc(N3CCN(c4ccccc4)CC3)ccc2=O)o1	-5.2	-0.5	-4.4%	-32.3*	1.4	0.6
CCN(CCCC(=O)c1ccc(F)cc1)CCc1ccccc1	-5.2	0.9	1.9%	-35.6*	16.1	3.0
COc1ccc(NC(=O)c2nc(S(=O)(=O)Cc3ccc(C)cc3)ncc2Cl)cc1	-3.4	-0.4	.	-37.9*	1.0	-8.7
Cc1nn(-c2ccccc2)c(C)c1/C=N/NC(=O)CSc1nnc(SCc2ccccc2Cl)s1	2.0	0.7	4.1%	-3.7	7.6	10.3
O=C(C[n+]1cccc(CNC(=O)c2ccc(OC(F)F)cc2)c1)Nc1cc(C(F)(F)F)ccc1Cl	-10.6	0.5	-1.4%	-22.7	-0.3	-1.9
NNC(=O)c1ccc(COc2ccc([N+](=O)[O-])cc2)o1	-4.5	0.2	0.4%	-14.3	2.7	2.1
